The values that follow come from publication PMC5540273 (PLoS ONE, 2017).

Some test systems named below: TYRO3; ULK1; ULK2; ULK3; VRK2; WEE1; WEE2; WNK1; WNK2; WNK3; WNK4.
What all share (details): concentration: 1 μM, replicates: in singlicate; n = 1
For test [1], the system named is TYK2(JH2domain-pseudokinase).
In another test the test system is T1, VEGFR2.
T1 construct: gene KDR

In another test the test system is T2, VPS34.
T2 construct: gene PIK3C3

The subject of another test is T3, YANK1.
T3 construct: gene STK32A

The next test relates to T4, YANK2.
T4 construct: gene STK32B

The subject of the next test is T5, YANK3.
T5 construct: gene STK32C

A further test concerns T6, YES.
T6 construct: gene YES1

The test system of a further test is T7, YSK1.
T7 construct: gene STK25

A further test has as its system T8, YSK4.
T8 construct: gene MAP3K19
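Further: KINOMEscan kinase panel screen.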

Take `O=C(Nc1cccc(Oc2ccc3nc(NC(=O)C4CC4)cn3n2)c1)c1ccccc1C(F)(F)F`: the “%Inh” value amounted to 0% in test [1]; 36% in the test on TYRO3; 0% in the test on ULK1; 0% in the test with ULK2; 1% in the test on ULK3; 99.8% in the test on VEGFR2. The “%Inh” value in the test on VPS34 came to 0%; in the test on VRK2, 0%; in the test on WEE1, 22%; with WEE2 it was 0%; with WNK1, 0%; in the test with WNK2, 0%. Further, the “%Inh” value stood at 0% in the test with WNK3; 13% in the test with WNK4; 0% in the test with YANK1; 0% in the test on YANK2; 0% with YANK3; 50% in the test on YES. Further, the “%Inh” value in the test on YSK1 is listed as 9%; in the test on YSK4, 70%.
In the case of `CC(=O)N1CCN(c2ccc(Nc3nccc(-c4sc(C(C)C)nc4-c4cccc(NS(=O)(=O)c5cccc(Cl)c5)c4)n3)cn2)CC1` [GSK1660437], the “%Inh” value turned out to be 0% in [1]; 40% in the test on TYRO3; 37% in the test with ULK1; 4% in the test on ULK2; 62% with ULK3; 26% with VEGFR2. For the same compound, the “%Inh” value amounted to 0% with VPS34; 0% in the test with VRK2; 0% with WEE1; 0% in the test on WEE2; 2% in the test with WNK1; 11% in the test with WNK2. Also, the “%Inh” value with WNK3 was 0%; in the test with WNK4, 0%; in the test on YANK1, 3%; with YANK2, 77%; in the test with YANK3 it was 0%; in the test with YES it was 92.4%. For the same compound, the “%Inh” value stood at 0% in the test with YSK1 and 9% with YSK4.
Turning to `O=C(Nc1ccccc1F)NC1CCN(c2ccnc(Nc3ccc(F)cc3)n2)CC1` [GSK1379800], the “%Inh” value in [1] came to 43%; with TYRO3 it was 0%; in the test with ULK1, 0%; in the test with ULK2 it was 0%; in the test with ULK3, 6%; with VEGFR2 it was 0%. The “%Inh” value in the test with VPS34 was 0%; in the test with VRK2, 4%; in the test on WEE1, 21%; in the test on WEE2, 0%; with WNK1, 9%; with WNK2 it was 6%. The “%Inh” value with WNK3 was found to be 37%; in the test on WNK4, 34%; in the test on YANK1, 0%; in the test on YANK2, 0%; in the test on YANK3 it was 1%; in the test with YES it was 4%. In addition, the “%Inh” value is on record as 0% with YSK1 and 14% in the test on YSK4.
For `Cn1cc(-c2ccc3c(c2)CCN3C(=O)Cc2cccc(F)c2)c2c(N)ncnc21` [GSK2603358], the “%Inh” value in test [1] is 64%; in the test with TYRO3, 0%; in the test on ULK1, 14%; with ULK2, 0%; in the test with ULK3, 27%; with VEGFR2, 75%. The “%Inh” value in the test with VPS34 is 0%; with VRK2, 23%; in the test with WEE1, 0%; with WEE2, 0%; with WNK1, 13%; with WNK2 it was 0%. Further, the “%Inh” value in the test on WNK3 was determined as 48%; in the test on WNK4 it was 59%; in the test on YANK1, 0%; with YANK2, 0%; in the test on YANK3, 4%; with YES, 22%. Further, the “%Inh” value was 31% in the test with YSK1 and 98.2% in the test with YSK4.
On to `CC(=O)Nc1nc2cnc(Nc3cc(NC(=O)c4cccc(C5(C#N)CC5)c4Cl)ccc3C)nc2s1`, for which the “%Inh” value in [1] came out at 0%; in the test with TYRO3 it was 15%; in the test with ULK1 it was 0%; in the test on ULK2, 6%; with ULK3, 0%; in the test on VEGFR2 it was 40%. Moreover, the “%Inh” value in the test with VPS34 turned out to be 22%; in the test with VRK2, 0%; in the test with WEE1, 0%; in the test on WEE2, 32%; in the test with WNK1 it was 0%; with WNK2, 0%. For the same compound, the “%Inh” value in the test on WNK3 came out at 0%; with WNK4, 0%; with YANK1 it was 0%; with YANK2, 12%; with YANK3, 25%; in the test with YES it was 82%. In addition, the “%Inh” value in the test with YSK1 and with YSK4 was 0% in each case.
Turning to `COc1cccc(C2=C(Nc3ccc(Cl)c(C(=O)O)c3)C(=O)NC2=O)c1` [SB-390769], the “%Inh” value in test [1] came to 100%; in the test with TYRO3 it was 0%; in the test on ULK1, 100%; in the test with ULK2, 100%; in the test on ULK3, 100%; in the test on VEGFR2, 0%. For the same compound, the “%Inh” value with VPS34 worked out at 0%; in the test with VRK2, 31%; with WEE1 it was 14%; in the test with WEE2 it was 0%; with WNK1 it was 100%; in the test on WNK2 it was 8%. In addition, the “%Inh” value in the test with WNK3 was 100%; with WNK4, 43%; in the test with YANK1, 100%; in the test with YANK2, 7%; with YANK3, 0%; in the test with YES, 8%. In addition, the “%Inh” value in the test with YSK1 was 0%; in the test on YSK4, 100%.
On to `CCn1c(-c2nonc2N)nc2c(C#CC(C)(C)O)nc(OC[C@H](N)c3ccccc3)cc21` [GSK943949], for which the “%Inh” value in test [1] is on record as 0%; in the test with TYRO3 it was 0%; with ULK1 it was 0%; with ULK2, 0%; with ULK3 it was 1%; with VEGFR2, 1%. For the same compound, the “%Inh” value worked out at 16% with VPS34; 0% in the test on VRK2; 1% in the test with WEE1; 2% with WEE2; 0% in the test on WNK1; 0% in the test with WNK2. Also, the “%Inh” value in the test with WNK3 turned out to be 0%; in the test on WNK4, 31%; in the test with YANK1, 0%; with YANK2, 0%; in the test with YANK3 it was 31%; with YES it was 19%. Moreover, the “%Inh” value in the test on YSK1 stood at 0%; with YSK4, 100%.
For the compound `COCCOCCOc1cc2ncc3c4ccc(C#N)cc4[nH]c3c2cc1OC`, the “%Inh” value came out at 41% in test [1]; 8% in the test on TYRO3; 79% in the test with ULK1; 99.4% with ULK2; 65% with ULK3; 0% in the test with VEGFR2. The “%Inh” value was found to be 0% in the test on VPS34; 9% with VRK2; 3% with WEE1; 15% in the test with WEE2; 0% in the test with WNK1; 0% in the test with WNK2. Moreover, the “%Inh” value was determined as 0% in the test with WNK3; 0% with WNK4; 0% in the test on YANK1; 0% with YANK2; 0% in the test with YANK3; 13% with YES. Further, the “%Inh” value in the test on YSK1 is given as 0%; in the test on YSK4, 93.7%.
In the case of `COc1ccc(-c2coc3ccc(-c4nnc(SCc5ccc(OC)c(C(F)(F)F)c5)o4)cc23)cc1`, the “%Inh” value was 1% in test [1]; 16% with TYRO3; 0% with ULK1; 6% with ULK2; 16% in the test on ULK3; 17% in the test on VEGFR2. For the same compound, the “%Inh” value with VPS34 is reported as 11%; with VRK2, 0%; with WEE1, 0%; in the test on WEE2 it was 0%; in the test on WNK1 it was 0%; with WNK2, 31%. For the same compound, the “%Inh” value with WNK3 worked out at 0%; in the test with WNK4, 4%; in the test with YANK1, 10%; with YANK2 it was 0%; in the test with YANK3 it was 0%; with YES it was 12%. Besides, the “%Inh” value with YSK1 was determined as 0%; in the test on YSK4, 20%.
Take `Cc1ccc(C(=O)N2CC[C@@H](O)C2)cc1-n1c(C)cc(OCc2ccc(F)cc2F)c(Br)c1=O`: the “%Inh” value (in test [1]; in the test with TYRO3; in the test with ULK1; with ULK2; in the test with ULK3; in the test on VEGFR2) was 0% in each case. Further, the “%Inh” value with VPS34, with VRK2, with WEE1, in the test on WEE2, with WNK1 and in the test on WNK2 was 0% throughout. Also, the “%Inh” value in the test on WNK3 turned out to be 0%; with WNK4, 0%; in the test with YANK1, 0%; with YANK2, 0%; in the test with YANK3, 0%; with YES, 20%. For the same compound, the “%Inh” value with YSK1 and in the test on YSK4 was 0% throughout.
